For some of these results: Results with a measured potency or affinity are listed apart.

The values below come from ChEMBL document CHEMBL3988442, “University of Dundee, Small-Polar-MMV Screening Library” (2021).

What all share (parameters): scale not given: direction of the effect not stated beside the values
Test [1] has as its target Protein translocase subunit SecA (Escherichia coli (strain K12)) (UniProt P10408). Put plainly: Assay to Identify E. coli SecA ATPase Inhibitors. It counts as functional. The note with it: 30 µM.
Test [2] deals with T1, Ubiquitin-activating enzyme e1, putative (Leishmania donovani (strain BPK282A1)) (UniProt E9BSI1).
T1 sequence (whole entry): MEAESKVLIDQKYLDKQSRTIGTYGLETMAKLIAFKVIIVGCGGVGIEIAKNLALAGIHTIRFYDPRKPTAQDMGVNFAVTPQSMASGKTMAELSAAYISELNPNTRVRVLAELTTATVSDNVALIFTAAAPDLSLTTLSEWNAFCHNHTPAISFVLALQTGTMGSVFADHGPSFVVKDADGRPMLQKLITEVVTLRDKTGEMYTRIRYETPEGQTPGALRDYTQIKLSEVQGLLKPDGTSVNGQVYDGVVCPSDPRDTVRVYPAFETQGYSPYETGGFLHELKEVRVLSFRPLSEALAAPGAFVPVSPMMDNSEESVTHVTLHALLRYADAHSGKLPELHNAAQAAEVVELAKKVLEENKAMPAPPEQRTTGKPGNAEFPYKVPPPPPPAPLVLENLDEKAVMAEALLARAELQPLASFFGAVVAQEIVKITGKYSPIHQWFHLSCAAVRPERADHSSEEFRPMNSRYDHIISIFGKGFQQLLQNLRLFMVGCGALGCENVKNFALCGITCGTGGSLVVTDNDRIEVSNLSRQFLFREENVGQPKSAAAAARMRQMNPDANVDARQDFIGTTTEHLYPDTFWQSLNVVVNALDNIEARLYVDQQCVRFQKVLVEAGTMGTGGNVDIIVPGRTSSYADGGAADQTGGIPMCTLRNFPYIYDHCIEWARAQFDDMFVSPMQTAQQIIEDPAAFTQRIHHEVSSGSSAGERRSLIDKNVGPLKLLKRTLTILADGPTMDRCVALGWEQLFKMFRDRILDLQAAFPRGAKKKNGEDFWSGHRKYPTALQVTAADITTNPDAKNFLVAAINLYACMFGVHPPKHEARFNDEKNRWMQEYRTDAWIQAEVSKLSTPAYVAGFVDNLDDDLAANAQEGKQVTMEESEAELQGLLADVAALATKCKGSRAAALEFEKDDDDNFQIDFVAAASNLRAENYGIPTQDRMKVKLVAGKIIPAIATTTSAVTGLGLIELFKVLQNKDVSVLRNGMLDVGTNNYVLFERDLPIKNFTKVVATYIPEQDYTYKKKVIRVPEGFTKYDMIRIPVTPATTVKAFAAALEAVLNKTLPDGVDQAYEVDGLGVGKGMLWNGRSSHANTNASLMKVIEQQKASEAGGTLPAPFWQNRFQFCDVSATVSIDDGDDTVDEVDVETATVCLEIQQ
In words: Leishmania donovani Ubiquitin Activating Enzyme (LdE1). Type of test: functional. Particulars: 30 µM.

Test [3] deals with AMP-activated protein kinase, AMPK (Homo sapiens) (UniProt P54646+O43741+P54619+Q9UGJ0+Q9Y478+Q13131+Q9UGI9). Put plainly: AMP-dependent Kinase enzyme assay. An in vitro enzyme assay that detects ADP turnover that is directly proportional to AMPK activity. This uses naive AMPK that is activated during the assay with MK-8722. Type of test: functional. Particulars: 30 µM.
Test [4] concerns the target Sialic acid-binding Ig-like lectin 9 (Homo sapiens) (UniProt Q9Y336). Put plainly: Hs-Siglec9 ALPHAscreen SOP 20170721. The note with it: 10 µM. In general terms: Bead proximity is the source of the signal in Alpha formats.
Another test relates to Trypanosoma cruzi. Put plainly: Trypanosoma cruzi phosphomannomutase and mannose-1-phosphate guanylyltransferase assay. The note with it: 10 µM. Type of test: functional.
In test [5] the target is T2, Arginase-2, mitochondrial (Homo sapiens) (UniProt P78540).
T2 sequence (whole entry): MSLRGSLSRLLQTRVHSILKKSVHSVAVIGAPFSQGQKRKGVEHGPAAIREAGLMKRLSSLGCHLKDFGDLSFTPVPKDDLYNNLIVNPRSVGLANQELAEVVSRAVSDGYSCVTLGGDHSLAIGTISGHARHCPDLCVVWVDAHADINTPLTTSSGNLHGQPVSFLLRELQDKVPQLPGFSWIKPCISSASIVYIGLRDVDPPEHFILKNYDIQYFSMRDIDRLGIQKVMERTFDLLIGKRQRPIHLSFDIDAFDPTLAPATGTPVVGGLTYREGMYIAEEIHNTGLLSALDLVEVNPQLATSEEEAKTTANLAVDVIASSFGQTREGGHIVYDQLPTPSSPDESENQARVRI
Put plainly: in vitro enzyme assay to detect the production of urea directly proportional to the activity of Arginase II. Further: in the data most compounds retested in dose-response had high values. It counts as functional. Particulars: 33.3 µM.

Test [6] deals with T3, Proteasome subunit beta (Trypanosoma cruzi) (UniProt O96673).
T3 sequence (whole entry): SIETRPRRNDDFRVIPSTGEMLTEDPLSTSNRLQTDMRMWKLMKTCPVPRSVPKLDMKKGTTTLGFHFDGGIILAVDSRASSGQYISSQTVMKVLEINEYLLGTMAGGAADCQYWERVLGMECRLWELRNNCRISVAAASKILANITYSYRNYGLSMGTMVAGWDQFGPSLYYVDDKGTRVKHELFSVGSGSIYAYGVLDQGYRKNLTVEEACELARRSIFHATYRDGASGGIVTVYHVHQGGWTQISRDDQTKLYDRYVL
Put plainly: Trypanosoma cruzi proteasome chymotrypsin-like activity (TcProtChymo) assay. Further: in the data most compounds retested in dose-response had high values. It counts as functional. The note with it: 9.37 µM.

A further test is filed under the species Homo sapiens. In words: To identify inhibition of the IFN signalling (Jak-Stat) pathway via expression of an eGFP reporter gene under the control of an IFN-stimulated response element (ISRE) containing MxA promoter. Type of test: functional. Particulars: 30 µM.
In test [7] the target is T4, Tyrosyl-tRNA synthetase, putative (Trypanosoma cruzi (strain CL Brener)) (UniProt Q4DSP6).
T4 sequence (whole entry): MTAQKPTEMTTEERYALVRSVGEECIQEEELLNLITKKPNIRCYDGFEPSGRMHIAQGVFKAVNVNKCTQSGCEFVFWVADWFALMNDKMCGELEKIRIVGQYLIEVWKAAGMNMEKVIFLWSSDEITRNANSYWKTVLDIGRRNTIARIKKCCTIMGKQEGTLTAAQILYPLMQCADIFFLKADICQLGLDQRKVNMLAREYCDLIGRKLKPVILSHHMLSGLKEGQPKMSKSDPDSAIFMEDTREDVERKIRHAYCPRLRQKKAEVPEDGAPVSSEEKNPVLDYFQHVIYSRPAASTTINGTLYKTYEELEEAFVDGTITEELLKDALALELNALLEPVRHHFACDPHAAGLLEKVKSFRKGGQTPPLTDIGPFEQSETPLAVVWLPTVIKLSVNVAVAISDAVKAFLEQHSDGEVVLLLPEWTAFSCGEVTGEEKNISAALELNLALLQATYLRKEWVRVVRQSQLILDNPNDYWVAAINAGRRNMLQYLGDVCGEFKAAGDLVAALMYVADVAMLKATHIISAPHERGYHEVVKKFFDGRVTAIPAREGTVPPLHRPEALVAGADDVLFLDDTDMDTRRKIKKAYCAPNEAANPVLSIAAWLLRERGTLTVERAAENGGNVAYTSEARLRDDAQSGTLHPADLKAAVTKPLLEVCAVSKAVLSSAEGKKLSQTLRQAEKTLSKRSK
Put plainly: Trypanosoma cruzi tyrosyl tRNA synthetase (TcYRS) _High Tyrosine SOP. Further: in the data most compounds retested in dose-response had high values. Type of test: functional. The note with it: 30 µM.

Test [8] deals with T4, Tyrosyl-tRNA synthetase, putative (Trypanosoma cruzi (strain CL Brener)). Put plainly: Trypanosoma cruzi tyrosyl tRNA synthetase (TcYRS) SOP. It counts as functional. Particulars: 30 µM.
Test [9] concerns the target Chromo domain-containing protein 1 (Saccharomyces cerevisiae (strain ATCC 204508 / S288c) (Baker's yeast)) (UniProt P32657). In words: ScCHD-1 Enzyme Inhibition Assay. Further: in the data most compounds retested in dose-response had high values. Type of test: functional. The note with it: 30 µM.

Protein translocase subunit SecA (Escherichia coli (strain K12)), sequence (P10408 whole entry): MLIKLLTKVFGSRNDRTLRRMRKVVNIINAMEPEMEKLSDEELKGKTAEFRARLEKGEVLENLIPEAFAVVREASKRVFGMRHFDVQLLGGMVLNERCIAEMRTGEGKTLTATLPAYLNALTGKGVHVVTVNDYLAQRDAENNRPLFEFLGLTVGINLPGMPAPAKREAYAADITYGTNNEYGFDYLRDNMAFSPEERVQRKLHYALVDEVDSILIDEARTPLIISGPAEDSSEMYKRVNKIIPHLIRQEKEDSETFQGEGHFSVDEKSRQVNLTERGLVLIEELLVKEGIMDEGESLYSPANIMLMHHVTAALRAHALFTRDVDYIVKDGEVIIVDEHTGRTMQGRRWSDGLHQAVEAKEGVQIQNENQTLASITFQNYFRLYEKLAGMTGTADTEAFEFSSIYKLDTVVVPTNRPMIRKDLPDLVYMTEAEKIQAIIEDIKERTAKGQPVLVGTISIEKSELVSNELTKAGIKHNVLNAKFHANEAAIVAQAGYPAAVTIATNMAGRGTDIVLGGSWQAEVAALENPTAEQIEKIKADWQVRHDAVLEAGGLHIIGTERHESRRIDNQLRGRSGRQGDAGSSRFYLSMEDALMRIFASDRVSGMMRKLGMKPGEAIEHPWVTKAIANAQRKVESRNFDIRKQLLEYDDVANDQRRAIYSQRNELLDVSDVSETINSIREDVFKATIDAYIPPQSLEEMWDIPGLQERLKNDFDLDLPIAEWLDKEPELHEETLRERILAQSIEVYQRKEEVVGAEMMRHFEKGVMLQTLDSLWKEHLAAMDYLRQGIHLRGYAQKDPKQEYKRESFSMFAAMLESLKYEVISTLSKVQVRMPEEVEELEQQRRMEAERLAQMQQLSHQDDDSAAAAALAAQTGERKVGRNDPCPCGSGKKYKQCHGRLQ
Chromo domain-containing protein 1 (Saccharomyces cerevisiae (strain ATCC 204508 / S288c) (Baker's yeast)), sequence (P32657 whole entry, the tested form may be a part): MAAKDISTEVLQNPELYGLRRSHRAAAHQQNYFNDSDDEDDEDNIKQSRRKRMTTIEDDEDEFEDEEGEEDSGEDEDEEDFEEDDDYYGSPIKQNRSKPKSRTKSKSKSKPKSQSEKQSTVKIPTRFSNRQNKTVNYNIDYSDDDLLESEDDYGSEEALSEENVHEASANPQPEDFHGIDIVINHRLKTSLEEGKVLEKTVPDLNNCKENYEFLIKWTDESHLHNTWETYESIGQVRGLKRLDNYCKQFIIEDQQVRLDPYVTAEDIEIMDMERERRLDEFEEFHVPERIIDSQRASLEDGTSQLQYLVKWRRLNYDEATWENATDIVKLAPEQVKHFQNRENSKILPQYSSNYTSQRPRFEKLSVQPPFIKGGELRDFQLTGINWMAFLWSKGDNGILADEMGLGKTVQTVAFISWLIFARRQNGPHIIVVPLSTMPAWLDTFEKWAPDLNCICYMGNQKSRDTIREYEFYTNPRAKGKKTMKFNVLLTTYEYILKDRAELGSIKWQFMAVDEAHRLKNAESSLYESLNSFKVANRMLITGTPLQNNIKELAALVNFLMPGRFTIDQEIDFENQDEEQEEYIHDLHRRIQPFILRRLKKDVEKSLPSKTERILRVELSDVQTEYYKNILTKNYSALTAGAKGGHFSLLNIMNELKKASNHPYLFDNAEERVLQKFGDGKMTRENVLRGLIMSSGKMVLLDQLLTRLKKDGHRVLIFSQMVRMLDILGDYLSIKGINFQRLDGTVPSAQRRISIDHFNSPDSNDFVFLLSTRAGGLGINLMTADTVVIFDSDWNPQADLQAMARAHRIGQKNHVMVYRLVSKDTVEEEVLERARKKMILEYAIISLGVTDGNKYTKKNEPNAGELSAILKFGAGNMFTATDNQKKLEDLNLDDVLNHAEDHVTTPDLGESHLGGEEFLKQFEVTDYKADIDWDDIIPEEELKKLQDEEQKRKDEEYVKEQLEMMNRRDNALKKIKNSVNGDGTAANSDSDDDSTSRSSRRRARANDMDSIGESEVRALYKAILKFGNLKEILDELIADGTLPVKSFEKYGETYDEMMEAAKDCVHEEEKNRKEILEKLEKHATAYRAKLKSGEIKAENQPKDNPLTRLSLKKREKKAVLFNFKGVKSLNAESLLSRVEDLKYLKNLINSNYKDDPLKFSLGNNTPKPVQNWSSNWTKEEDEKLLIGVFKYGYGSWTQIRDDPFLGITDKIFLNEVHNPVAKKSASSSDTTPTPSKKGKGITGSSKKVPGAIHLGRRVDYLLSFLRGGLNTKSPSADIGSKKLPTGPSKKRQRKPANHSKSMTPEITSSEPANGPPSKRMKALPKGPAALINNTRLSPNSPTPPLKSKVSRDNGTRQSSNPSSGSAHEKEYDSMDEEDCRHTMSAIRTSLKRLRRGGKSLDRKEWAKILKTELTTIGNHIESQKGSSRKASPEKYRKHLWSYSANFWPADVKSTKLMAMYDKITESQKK
Sialic acid-binding Ig-like lectin 9 (Homo sapiens), sequence (Q9Y336 whole entry): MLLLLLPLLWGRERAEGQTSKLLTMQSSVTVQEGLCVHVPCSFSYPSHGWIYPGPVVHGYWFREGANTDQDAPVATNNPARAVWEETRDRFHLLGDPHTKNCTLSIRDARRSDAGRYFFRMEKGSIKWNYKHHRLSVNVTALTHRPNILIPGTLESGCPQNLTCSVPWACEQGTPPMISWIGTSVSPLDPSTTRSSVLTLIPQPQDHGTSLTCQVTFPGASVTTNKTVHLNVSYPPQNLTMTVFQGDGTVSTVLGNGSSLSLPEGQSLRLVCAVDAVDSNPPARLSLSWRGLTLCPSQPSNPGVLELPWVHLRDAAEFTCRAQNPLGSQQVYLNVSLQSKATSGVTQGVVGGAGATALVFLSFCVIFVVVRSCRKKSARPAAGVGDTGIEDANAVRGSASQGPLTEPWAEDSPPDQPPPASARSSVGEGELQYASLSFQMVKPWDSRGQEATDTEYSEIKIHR

Consider `CC(NCc1ccc(F)cc1)c1ccc(OCC(=O)NC2CC2)cc1` (stereo unspecified), for which the Percent Effect in [1] was -1.43%; in test [2], 6.33%; in [3] it was 9.48%; in test [4], -4.28%; with Trypanosoma cruzi, -6.26%; in test [5], -7.1%. Besides, the Percent Effect in [6] was 18%; in the test filed under Homo sapiens, 17%; in test [7] it was 1.04%; in [8], 2.53%; in test [9], -17.3%.

With `CC(O)CN(CC(=O)NC(=O)NCC(F)(F)F)c1ccccc1` (stereo unspecified), the Percent Effect in test [1] was -4.64%; in test [2], 7.79%; in test [3], 6%; in test [4] it was 6.31%; in the test with Trypanosoma cruzi it was -3.82%; in test [5], 1.9%. For the same molecule, the Percent Effect in test [6] was 7.36%; in the test filed under Homo sapiens, 17.3%; in test [7], 0%; in test [8], 11.8%; in test [9], -9.73%.

Turning to `CC(C)NC(=O)N1CC[C@@H]2CN(Cc3cccc(Cl)c3)S(=O)(=O)[C@@H]2CC1`, the Percent Effect in [1] is -0.309%; in test [2], 8%; in test [3], 9.12%; in [4], -2.2%; in the test with Trypanosoma cruzi, -7.34%; in [5], -59.3%. Also, the Percent Effect in [6] is 13.5%; in the test listed under Homo sapiens, 35.6%; in test [7], 0%; in test [8], 10%; in test [9] it was -7.22%.

With `NC(=O)CN1CCCN(C(=O)c2ccn(-c3cccc(F)c3)n2)CC1`, the Percent Effect is -1.81% in test [1]; 6.94% in test [2]; -1.98% in [3]; -6% in [4]; -3.01% with Trypanosoma cruzi; 2.21% in test [5]. Also, the Percent Effect in test [6] was 10.3%; in the test filed under Homo sapiens, -17.8%; in test [7], -1.05%; in test [8], 5.13%; in test [9] it was -0.989%.

As to `CNS(=O)(=O)Cc1ccc(CNC(=O)Nc2cn[nH]c2)cc1`, the Percent Effect in [1] was -5.68%; in [2], 20.2%; in test [3], 6.15%; in [4] it was -12.1%; in the test on Trypanosoma cruzi, -3.68%; in [5], 1.52%. Also, the Percent Effect was 8.11% in test [6]; 18.9% in the test filed under Homo sapiens; 2.46% in test [7]; 13.9% in test [8]; -0.403% in [9].

In the case of `CCc1ncncc1C(=O)N1CCOC(c2nc(C)n[nH]2)C1` (stereo unspecified), the Percent Effect in test [1] was -9.48%; in test [2], -1.27%; in test [3] it was 7.38%; in [4] it was 5.45%; in the test with Trypanosoma cruzi, -2.56%; in test [5], 2.8%. Further, the Percent Effect in test [6] is 5.32%; in the test listed under Homo sapiens, 1.37%; in test [7], 1.04%; in test [8], 10.1%; in test [9], 1.96%.

Turning to `Cc1ncsc1C(=O)NCCn1nc(C2CCNC2)c2cccnc21` (stereo unspecified), the Percent Effect is -1.57% in test [1]; -2.67% in test [2]; 5.57% in test [3]; 1.22% in test [4]; 2.17% in the test with Trypanosoma cruzi; 0.699% in test [5]. The Percent Effect in test [6] was 3.26%; in the test filed under Homo sapiens, -2.08%; in test [7], 0%; in test [8], 6.41%; in [9] it was 1.51%.

In the case of `O=C(NCC(Cc1cccc(F)c1)N1CCCC1=O)c1cnccn1` (stereo unspecified), the Percent Effect was -2.43% in test [1]; 2.74% in [2]; 8.47% in test [3]; -6.79% in [4]; -4.31% in the test on Trypanosoma cruzi; 3.64% in test [5]. Also, the Percent Effect was 9.94% in [6]; -2.19% in the test listed under Homo sapiens; 4.3% in test [7]; 5% in [8]; -2.36% in test [9].

As to `O=C(NCC(F)F)N1CCC(n2ccc(C(F)(F)F)n2)CC1`, the Percent Effect in [1] was -2.09%; in test [2] it was 5.48%; in test [3] it was -1.59%; in test [4] it was 3.79%; with Trypanosoma cruzi, 5.09%; in test [5], 8.64%. Further, the Percent Effect is 10.3% in test [6]; 0.988% in the test listed under Homo sapiens; 2.15% in [7]; 7.5% in test [8]; -4.48% in test [9].

For `CCOCC1CN(C(=O)C2=CCCC2)Cc2cnn(CC)c21` (stereo unspecified), the Percent Effect in [1] was -2.5%; in [2] it was 16.2%; in [3] it was -0.303%; in test [4], 0.664%; in the test with Trypanosoma cruzi it was 3.62%; in test [5] it was 3.5%. The Percent Effect in [6] is 19.9%; in the test filed under Homo sapiens it was 9.89%; in test [7], 3.24%; in [8], 12.8%; in [9], -2.18%.

On to `CCN(CC1CCOC1)C(=O)c1ccccc1N1CCOCC1` (stereo unspecified), for which the Percent Effect in [1] is -3.71%; in test [2] it was 23.7%; in test [3], -4.13%; in test [4] it was -10.1%; in the test on Trypanosoma cruzi, -3.08%; in test [5], 1.8%. The Percent Effect in test [6] is 4.82%; in the test listed under Homo sapiens, 12.3%; in [7], 5.42%; in [8], 11.1%; in test [9], -5.45%.
